FLuc modulator – counter-screen for miR-21 project: firefly luciferase inhibitors or activators. P08659. purified FLuc, Km substrates, luminescence inhibition. Potency, µM (series often up to 57.5 µM), for inactives: at the highest dose activity change, negative = inhibition, actives largely listed as inhibitors. hit rate 6.9% among 360,000. AID 588342;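 further: plate controls were vehicle for no effect and reference inhibitor for full effect; nearly all actives have a fitted effect of over 55% in size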
Target sequence (P08659 whole entry, looked up): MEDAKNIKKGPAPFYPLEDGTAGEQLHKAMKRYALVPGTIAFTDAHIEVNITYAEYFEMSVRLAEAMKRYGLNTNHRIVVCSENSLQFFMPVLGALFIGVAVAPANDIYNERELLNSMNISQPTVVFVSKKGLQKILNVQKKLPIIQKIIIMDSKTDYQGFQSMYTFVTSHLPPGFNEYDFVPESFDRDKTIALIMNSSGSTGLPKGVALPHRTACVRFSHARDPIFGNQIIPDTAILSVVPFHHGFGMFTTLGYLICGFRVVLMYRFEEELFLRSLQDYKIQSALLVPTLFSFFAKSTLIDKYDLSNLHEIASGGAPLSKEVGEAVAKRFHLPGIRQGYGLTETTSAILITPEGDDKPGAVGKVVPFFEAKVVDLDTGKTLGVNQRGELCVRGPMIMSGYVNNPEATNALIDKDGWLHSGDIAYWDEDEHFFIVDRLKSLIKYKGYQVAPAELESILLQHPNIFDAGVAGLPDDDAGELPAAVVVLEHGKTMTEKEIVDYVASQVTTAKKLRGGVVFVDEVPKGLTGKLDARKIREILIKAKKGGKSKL
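Biochemical qHTS of compounds, final roughly 60 µM downward over six points, against 10 nM purified firefly luciferase using Km concentrations of substrates (10 uM D-luciferin, 10 uM ATP) in Tris acetate pH 7.5 buffer; luminescence output.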
Rab9 prom act – Rab9 promoter activation | Huh7 Rab9 promoter-luciferase reporter, luminescence, 24 h | Potency, µM (doses to about 9.22 µM), for inactives: at the highest dose activation, negative = inhibition, usual class: activators | hit rate 2.8% among 320,000 | AID 485297; further: % of control where 0% means no effect; nearly all actives have a fitted effect of over 60% in size
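Luminescence read-out: Huh7 cells stably expressing Rab9-luciferase, treated 24 h with compound at 37 °C, then lysed with luciferase reagent for 10 min at ambient before reading.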
SMN2 splice enh – increases expression of the SMN2 splice variant; HEK293 SMN2-luciferase splicing reporter, luminescence, 30-36 h; Potency, µM (doses to about 46.1 µM), for inactives: at the top dose activity change, positive = activation, hits mostly activators; hit rate 2.8% among 210,000; AID 1458; further: % of control where 0% means no effect; nearly all actives have a fitted effect of over 55% in size
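HEK293 cells carry an SMN2 […]–luciferase reporter in which exon 7 inclusion puts luciferase in frame. Cells were plated 10-12 h before compound addition, then incubated 30-36 h at 37C. ONE-Glo luminescence was read; sodium butyrate at 4.5 mM final served as control.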
ELG1 genotoxic – genotoxicity induction in ELG1-luciferase HEK293T cells. hit rate 1.3% among 330,000. Potency, µM (titrated, usually from 46 µM), for the others: at the top dose activity change, positive = activation, usual class: activators. HEK293T ELG1-luciferase reporter, luminescence, 16 h. AID 504466; further: % of control where 0% means no effect; nearly all actives have a fitted effect of over 60% in size
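HEK293T cells expressing luciferase-tagged ELG1 were exposed to compound or DMSO vehicle for 16 hr at 37 °C and 5% CO2. Luciferase activity was then measured with ONE-Glo after 30 min at room temperature.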
Luc counter – Kinase-Glo luciferase inhibition (counter-screen) | Q27757 | Kinase-Glo luciferase, ATP luminescence, 8 min | Potency, µM (top dose mostly 38.3 µM), for inactives: top-dose activity change, negative = inhibition, hits mostly inhibitors | hit rate 0.28% among 200,000 | AID 1379; further: on the % scale 0 is the no-effect control and ±100 the full control effect; nearly all actives have a fitted effect of over 60% in size
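Substrate mix (final 50 mM imidazole pH 7.2, 50 mM KCl, 7 mM MgCl2, 10 uM ATP, 0.01% Tween 20, 0.05% BSA) plus pin-tool compound, then Kinase-Glo detection mix; 8 min ambient, luminescence read.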
NPC1 prom act – activators of NPC1 promoter; Huh7 NPC1 promoter luciferase reporter, 24 h; Potency, µM (doses to about 9.22 µM), without a hit: at the highest dose activation, actives largely listed as activators; hit rate 2.4% among 320,000; AID 485313; further: % of control where 0% means no effect; nearly all actives have a fitted effect of over 60% in size
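Luciferase expression driven by the NPC1 promoter was measured in stably transfected Huh7 cells after a 24 h compound incubation, using a luciferase reagent and a luminescence read.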
The depositor's hits bear a star; ? = inconclusive; · = not tested or not shown; [ ] = dose if it differs, or a comment. Rows were chosen to be rich in hits. Some 7.4% of all compounds tested hit in one or more screens of this group. The call rests on the fitted dose curve; in most records, active means well fitted curve in the direction sought with a large enough effect; inconclusive means small, poorly fitted or top-dose-only effect, or another doubt; inactive means no such curve, though single readings can be large; an effect the other way counts as inactive or inconclusive. Potency means the concentration at half of the fitted maximal effect.

SMILES	FLuc modulator	Rab9 prom act	SMN2 splice enh	ELG1 genotoxic	Luc counter	NPC1 prom act
COc1cccc(/C=C(\C#N)C(=O)Nc2ccc(NC(C)=O)cc2)c1OC	-4.0%	·	·	·	·	·
CNC(=O)c1csc(-c2ccc(C)cc2)n1	16.9µM*	?	24.9%	?	6.0%	?
Cc1ccc(CNC(=O)c2cc3c(=O)n(Cc4cccnc4)ccc3nc2C)cc1	-1.5%	·	·	·	·	·
Nc1c(C(=O)c2ccc(Br)cc2)oc2ccccc12	-4.2%	29.7%	?	7.8%	-1.5%	28.0%
CC(C)(C)Cc1nnc(NC(=O)c2ccc3c(c2)OCO3)s1	?	2.24µM*	·	?	·	2.24µM*
CCCn1c(C)cc(C(=O)CSc2nc3ccccc3c(=O)n2Cc2ccco2)c1C	5.36µM*	3.55µM*	?	?	-0.9%	3.16µM*
COc1ccc(C2CC(C)(c3ccc(OC)cc3OC)Nc3ccccc3N2)c(OC)c1 (stereo unspecified)	7.57µM*	1.12µM*	·	8.2µM*	-24.5%	2.82µM*
C/C(=N/NC(=O)CCc1ccccc1)c1ccc2c(c1)OCO2	-10.7%	9.5%	·	-0.6%	·	-4.2%
O=C(CCC1CCCC1)Nc1ccc(OCC(=O)N2CCOCC2)cc1	4.78µM*	9.6%	-1.2%	8.4%	-0.8%	9.9%
COc1ccc(N2CCN(C(=O)Cc3c(C(=O)O)c(C)cn3C)CC2)cc1	-6.9%	·	·	·	·	·
O=C1CC(c2ccccc2)CC(O)=C1C=Nc1ccccc1 (stereo unspecified)	16.9µM*	1.3%	-3.7%	-0.1%	-3.8%	-3.9%
CCCCOC(=O)Nc1ccc2c(C)cc(=O)oc2c1	6.01µM*	1.41µM*	11.2µM*	18.4µM*	-2.2%	1.78µM*
C/C(=N/OC(=O)c1c(F)cccc1F)c1nccs1	4.78µM*	-1.2%	4.3%	-7.9%	-21.4%	-4.4%
COc1ccc(C2CC2/C(C)=N/OC(=O)c2ccc(F)cc2)cc1 (stereo unspecified)	?	2.2%	3.0%	3.2%	4.0%	3.2%
COc1ccc2c(c1)CCc1sc(NC(=O)c3ccc(C)cc3)nc1-2	8.49µM*	3.2%	-30.9%	-6.1%	-0.7%	0.3%
COc1ccc(-c2nc3ccc([N+](=O)[O-])cc3[nH]2)cc1	1.51µM*	1.12µM*	1µM*	?	-4.7%	1.58µM*
CSc1nc(/C=C2\C=Nc3ccccc32)c(O)n1C	13.5µM*	15.2%	?	13.4%	?	0.2%
NC1=NC(=Nc2cccc(S(N)(=O)=O)c2)c2ccccc21	-4.4%	1.5%	·	9.7%	·	-7.1%
CN(C)S(=O)(=O)c1ccc(C(=O)Nc2nnc(SCc3ccccc3)s2)cc1	-1.4%	-0.8%	7.9%	3.3%	-4.6%	2.3%
C=CCn1cccc(C(=O)Nc2cc(OC)cc(OC)c2)c1=O	?	26.1%	18.8%	4.9%	-3.9%	5.1%
COc1ccc(/C=C2\SC(=S)N(C(C(=O)O)c3ccccc3)C2=O)c(OC)c1 (stereo unspecified)	23.9µM*	-13.5%	·	1.2%	·	-3.7%
COc1cc(NC(=O)c2nn(C)c3c2COc2ccccc2-3)cc(OC)c1OC	-0.1%	·	·	·	·	·
C=CCn1cccc(C(=O)Nc2ccc(Cl)cc2)c1=O	16.9µM*	?	·	?	·	?
Cc1ccc(C2=Nc3ccc(Br)cc3C(c3ccncc3)=NN2)cc1	26.9µM*	27.3%	-98.5%	2.6%	12.6%	-3.2%
O=C(OCC(=O)N1CCN(c2ccccc2)CC1)c1cccc([N+](=O)[O-])c1	7.9%	-1.1%	·	0.6%	·	-4.5%
SMILES	FLuc modulator	Rab9 prom act	SMN2 splice enh	ELG1 genotoxic	Luc counter	NPC1 prom act
COc1ccc(/C=C/C(=O)Nc2ccccc2C(=O)O)cc1OC	0.151µM*	0.891µM*	-26.2%	?	-0.7%	1.41µM*
O=S(=O)(c1ccc(C2CCCCC2)cc1)N1CCN(c2cc(Cl)ccc2Cl)CC1	-5.2%	·	4.6%	·	·	·
Cc1sc(NC(=O)/C=C/c2ccco2)c(C(=O)O)c1C	5.36µM*	?	·	?	·	?
COc1ccc(NC(=O)c2ccc(NCC3CCCO3)c([N+](=O)[O-])c2)cc1 (stereo unspecified)	?	-5.1%	-10.6%	0.0%	-1.9%	-0.6%
C=CCn1c(SCC(=O)Nc2cc(C)on2)nc2sc3c(c2c1=O)CCCC3	-0.8%	-1.1%	12.6µM*	-0.6%	-2.8%	-1.3%
CN(C)c1ccc(NC(=O)Cn2c(SCc3ccccc3F)nc3cccnc32)cc1	-0.2%	·	·	·	·	·
CCc1cc2c(SC(C)C(=O)NC3CCCC3)ncnc2s1 (stereo unspecified)	·	·	·	-1.2%	·	·
COC(=O)Cc1c(OC)ccn(CCc2c[nH]c3ccccc23)c1=O	16.9µM*	3.16µM*	11.2µM*	?	1.1%	?
CCCCC(=O)OCC(=O)c1ccc(OCC)cc1	0.849µM*	10.5%	-5.4%	4.6%	-23.2%	17.1%
Nc1ccn([C@H]2O[C@@H](COP(=O)(O)O)[C@@H](O)[C@H]2O)c(=O)n1	·	·	-19.9%[9.22 µM]	·	-6.1%[7.66 µM]	·
Cc1ccnc(NC(=O)c2oc3ccccc3c2C)c1	1.2µM*	2.51µM*	·	?	·	2.82µM*
O=C(Nc1ccc2nc(SCc3ccccc3)sc2c1)c1cccc(F)c1	-13.4%	·	·	·	·	·
NC(=S)N/N=C1\CC(c2ccc3c(c2)OCCCO3)Oc2ccc(F)cc21 (stereo unspecified)	15.1µM*	0.6%	·	-6.9%	·	-0.7%

Bioassay records deposited in PubChem BioAssay by National Center for Advancing Translational Sciences (NCATS).
